This note sets out measurements from PubChem BioAssay (NCI).

Each structure is given as a SMILES string. This is part of a sample that, as a whole, favours compounds with a hit. Of some 83,000 tested, about 20% had one in any assay.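 Growth was measured after 48 h exposure to one concentration of compound in 96-well plates. Values under 10 count as active.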 Values without a mark were called inactive. Active and inactive are the calls of the source.

Among the test systems are HCT-15 colon; HT29 colon; SNB-75 CNS; SNB-19 CNS; U251 CNS; PC-3 prostate; SK-MEL-5 melanoma; UACC-62 melanoma; LOX IMVI melanoma; SK-MEL-28 melanoma; SK-MEL-2 melanoma; EKVX NSCLC; SN12C renal; UO-31 renal; TK-10 renal; ACHN renal; CAKI-1 renal; CCRF-CEM leukemia; MOLT-4 leukemia; A498 renal.
What all share (test): NCI-60 one-dose screen, 48 h (100 = growth as untreated, 0 = no growth, -100 = all killed)
Conditions in all cases: 10 µM unless noted

In the case of `O=C(CSc1nc2sc3c(c2c(=O)n1Cc1ccccc1)CCCC3)N1CCN(c2ccccc2)CC1`, the growth with HCT-15 colon was 94.8%; in the assay with HT29 colon it was 90.2%; in the assay with SNB-75 CNS, 79.4%; in the assay on SNB-19 CNS, 110%; in the assay on U251 CNS, 90.8%; with PC-3 prostate, 83.2%. For the same molecule, the growth with SK-MEL-5 melanoma is 98.5%; in the assay on UACC-62 melanoma it was 96%; in the assay with LOX IMVI melanoma, 97%; in the assay on SK-MEL-28 melanoma, 106%; in the assay on SK-MEL-2 melanoma it was 106%; with EKVX NSCLC, 99.6%. For the same molecule, the growth with SN12C renal was 110%; with UO-31 renal it was 76.8%; in the assay on TK-10 renal it was 104%; in the assay with ACHN renal it was 104%; in the assay on CAKI-1 renal, 92.9%; with CCRF-CEM leukemia it was 97.7%. Further, the growth in the assay on MOLT-4 leukemia is 92.8%.

Consider `Cc1ccc(Nc2cc(=S)nc(N)[nH]2)cc1C`, for which the growth is 104% in the assay with HCT-15 colon; 94.3% with HT29 colon; 78.1% in the assay with SNB-75 CNS; 90.1% with SNB-19 CNS; 92.1% with U251 CNS; 90.7% in the assay with PC-3 prostate. Further, the growth is 102% in the assay on SK-MEL-5 melanoma; 89.2% in the assay with UACC-62 melanoma; 105% with LOX IMVI melanoma; 101% in the assay on SK-MEL-28 melanoma; 99.9% in the assay with SK-MEL-2 melanoma; 79% with EKVX NSCLC. The growth in the assay on SN12C renal was 92.4%; in the assay on UO-31 renal, 81.4%; with TK-10 renal, 144%; in the assay on ACHN renal, 91.2%; in the assay with CAKI-1 renal it was 90.5%; in the assay with CCRF-CEM leukemia, 112%. Further, the growth in the assay on MOLT-4 leukemia is 97.4%.

For the molecule `O=C1C(=O)c2c(nc3ncccn23)-c2ccccc21`, the growth was -67.2% (active) with HCT-15 colon; -17.2% (active) in the assay on HT29 colon; -92.8% (active) in the assay with SNB-75 CNS; -88% (active) in the assay on SNB-19 CNS; -84% (active) in the assay on U251 CNS; -4.28% (active) with PC-3 prostate. The growth in the assay on SK-MEL-5 melanoma is -99.4% (active); with UACC-62 melanoma, -92.8% (active); in the assay with LOX IMVI melanoma, -88% (active); with SK-MEL-28 melanoma, -85.7% (active); with SK-MEL-2 melanoma, -58.9% (active); in the assay on EKVX NSCLC it was -75.8% (active). Also, the growth with SN12C renal was -82.3% (active); in the assay with UO-31 renal, -98.4% (active); in the assay on TK-10 renal it was -52.4% (active); in the assay with ACHN renal, -100% (active); in the assay with A498 renal it was -95.9% (active); in the assay on CCRF-CEM leukemia, -3.54% (active). Further, in the assay with MOLT-4 leukemia, the growth was -46.6% (active).

As for `C(=C\c1n(Cc2ccc3ccccc3c2)c(-c2ccccc2)c(-c2ccccc2)[n+]1Cc1ccc2ccccc2c1)/c1ccccc1`, the growth in the assay on HCT-15 colon was -81.2% (active); with HT29 colon, -63.5% (active); in the assay with SNB-75 CNS, -99.9% (active); with SNB-19 CNS it was -93.7% (active); with U251 CNS it was -80.6% (active); in the assay on PC-3 prostate it was -81.2% (active). Moreover, the growth in the assay with SK-MEL-5 melanoma was -99.1% (active); in the assay on UACC-62 melanoma, -89.9% (active); in the assay with LOX IMVI melanoma, -96% (active); in the assay on SK-MEL-28 melanoma, -80.8% (active); in the assay with SK-MEL-2 melanoma, -68.7% (active); in the assay on EKVX NSCLC it was -77.5% (active). In addition, the growth was -91% (active) with SN12C renal; -99.1% (active) in the assay with UO-31 renal; -81.8% (active) in the assay with TK-10 renal; -94.9% (active) in the assay on ACHN renal; -100% (active) in the assay with CAKI-1 renal; -17.8% (active) in the assay on CCRF-CEM leukemia. For the same molecule, the growth in the assay with MOLT-4 leukemia was -43.5% (active).

Turning to `Cc1ccc(-c2csc(/N=C3\C(=O)Nc4ccccc43)n2)cc1`, the growth in the assay with HCT-15 colon is 32%; in the assay on HT29 colon it was -8.75% (active); with SNB-75 CNS, 55.5%; with SNB-19 CNS it was 22.8%; in the assay with U251 CNS, -47.5% (active); in the assay with PC-3 prostate, 2.72% (active). For the same molecule, the growth in the assay on SK-MEL-5 melanoma is -20.2% (active); in the assay on UACC-62 melanoma it was 0.615% (active); in the assay on LOX IMVI melanoma it was -0.0538% (active); in the assay on SK-MEL-28 melanoma it was 13.7%; in the assay with SK-MEL-2 melanoma, -51.2% (active); with EKVX NSCLC, 33.6%. The growth in the assay on SN12C renal was 23.4%; in the assay on UO-31 renal, 42%; in the assay with TK-10 renal it was 8.33% (active); with ACHN renal, 36.7%; with A498 renal, 5.79% (active); in the assay with CCRF-CEM leukemia, 6.64% (active). Further, the growth in the assay with MOLT-4 leukemia was -19.5% (active).

Regarding `CC(=O)c1c(-c2ccc(OC(F)(F)F)cc2)nc2ccccn12`, the growth in the assay on HCT-15 colon is 94.9%; in the assay with HT29 colon, 74.2%; with SNB-75 CNS it was 91.9%; in the assay with SNB-19 CNS it was 99.1%; in the assay with U251 CNS, 89.8%; in the assay with PC-3 prostate it was 95.1%. Moreover, the growth was 96.6% with SK-MEL-5 melanoma; 105% in the assay on UACC-62 melanoma; 91.6% with LOX IMVI melanoma; 90% with SK-MEL-28 melanoma; 81.5% with SK-MEL-2 melanoma; 96% in the assay with EKVX NSCLC. The growth is 103% in the assay with SN12C renal; 81.6% with UO-31 renal; 6.58% (active) in the assay on TK-10 renal; 95.7% with ACHN renal; 92.4% with CAKI-1 renal; 109% in the assay with CCRF-CEM leukemia. The growth in the assay with MOLT-4 leukemia was 118%.

For `COc1ccc2c(c1)OC13Oc4cc(OC)ccc4C=C1CCCC3=C2`, the growth in the assay with HCT-15 colon was 12.8%; in the assay on HT29 colon it was 8.16% (active); in the assay on SNB-75 CNS it was 74.6%; in the assay on SNB-19 CNS it was 54.7%; in the assay with U251 CNS, 35%; in the assay on PC-3 prostate, 23.6%. Also, the growth in the assay on SK-MEL-5 melanoma is 40.3%; in the assay on UACC-62 melanoma, 14.8%; in the assay with LOX IMVI melanoma, -32.1% (active); with SK-MEL-28 melanoma, 63%; in the assay on SK-MEL-2 melanoma, 15.7%; with EKVX NSCLC, 39.7%. The growth in the assay on SN12C renal is 44.1%; in the assay with UO-31 renal, 36.3%; in the assay with TK-10 renal it was 47%; in the assay on ACHN renal it was 25.3%; in the assay with A498 renal it was 69.8%; in the assay on CCRF-CEM leukemia, 5.97% (active). In addition, the growth in the assay with MOLT-4 leukemia is -3.56% (active).
